Records with an inconclusive call do not appear. Where a call stands in place of a potency, no number is given. Activity calls are given as the source filed them. Calls come from the whole dose curve; as a rule, active = well fitted curve in the direction sought with a large enough effect in the repeat runs; inconclusive = weak or mixed curves; inactive = no such curve, though single readings can be large; an effect the other way counts as inactive or inconclusive.
Test: A CellTox Green Cytotoxicity Assay to monitor cytotoxicity in HepG2 cells - 8 hour (AID 1224890); note: nearly all actives have a fitted effect of over 45% in size
Settings: CellTox Green fluorescence; series mostly up to 76.8 µM
Summary of the method: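 HepG2, 600 cells/well premixed w/ CellTox Green; 5 h settle, 37 C/5% CO2; pintool cpd add (DMSO); 37 C, 40 h; fluorescence read at 0, 8, 16, 24, 32, 40 h.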
With `O=C(Nc1ccccc1)c1cc(Cl)ccc1O` the Potency was “inactive”.
For `Cc1ccc(N=Nc2c(O)ccc3ccccc23)c(C)c1`, the Potency was “inactive”.
For `CC(C)(C)c1cc(CCC(=O)OCCSCCOC(=O)CCc2cc(C(C)(C)C)c(O)c(C(C)(C)C)c2)cc(C(C)(C)C)c1O`, the Potency was “inactive”.
For `C=Cc1ccncc1`, the Potency was “inactive”.
With `CCCCCN=C(N)N/N=C/c1c[nH]c2ccc(OC)cc12` the Potency was 10.7 µM (active).
With `O=C1CCCCCCCCCCCCCC1` the Potency was “inactive”.
With `CCN(CC)c1ccc(N=Nc2ccccc2)cc1` the Potency was “inactive”.
With `O=C1CCC/C=C\CCCCCCCCCC1` the Potency was “inactive”.
With `Brc1cc(Br)cc(Br)c1` the Potency was “inactive”.
In the case of `N#Cc1ccc(C/C(=N/NC(=O)Nc2ccc(OC(F)(F)F)cc2)c2cccc(C(F)(F)F)c2)cc1`, the Potency is reported as “inactive”.
With `CSc1nnc(C(C)(C)C)c(=O)[nH]1` the Potency was “inactive”.
With `CCCCCCCCCC[N+](C)(CCCCCCCCCC)CCC[Si](OC)(OC)OC` the Potency was 43.6 µM (active).
In the case of `c1ccc2c(c1)-c1ccc3ccc4cccc5cc-2c1c3c45`, the Potency is reported as “inactive”.
For `O=C(CCCCCCCCc1cccnc1)N1CCC(C=C(c2ccccc2)c2ccccc2)CC1`, the Potency was “inactive”.
With `CCN(CC)c1ccc(C=O)c(O)c1` the Potency was “inactive”.
In the case of `COc1cc(/C=C/C(=O)CC(=O)/C=C/c2ccc(O)c(OC)c2)ccc1O`, the Potency is reported as 49.3 µM (active).
In the case of `C=CC(=O)O[C@H]1C[C@@H]2CC[C@@]1(C)C2(C)C`, the Potency is reported as “inactive”.
For `CCC1(C)C(=O)N(Cl)C(=O)N1Cl` (centres undefined), the Potency was “inactive”.
With `CC/C=C(\C)C=O` the Potency was “inactive”.
With `O=C(Nc1ccc([N+](=O)[O-])cc1)Nc1ccc([N+](=O)[O-])cc1` (tested in a mixture with another compound) the Potency was “inactive”.
With `O=C(NCc1ncc(C(F)(F)F)cc1Cl)c1c(Cl)cccc1Cl` the Potency was “inactive”.
For `CCCCCCCCCCCCS(=O)(=O)Cl`, the cytotoxicity increase was -21% [at 15.8 µM] (inactive).
With `CCc1cccc(C)c1N(C(=O)C(=O)O)C(C)COC` (centres undefined) the Potency was “inactive”.
For `CCC(=O)OC/C=C(\C)CCC=C(C)C`, the Potency was “inactive”.
For `CCCCC/C=C\C=C\C(=O)OCC`, the Potency was “inactive”.
For `CCCC(C)C=O` (centres undefined), the Potency was “inactive”.
In the case of `CC(O)(c1ccc(Cl)cc1)c1ccc(Cl)cc1`, the Potency is reported as 54.9 µM (active).
For `C=Cc1ccc(O)c(OC)c1`, the Potency was “inactive”.
For `Cc1cc(Br)ccc1NC(=O)CCl`, the Potency was “inactive”.

Test: qHTS assay to identify small molecule antagonists of the estrogen receptor alpha (ER-alpha) signaling pathway using the BG1 cell line in the presence of 0.1 nM 17-beta-estradiol - cell viability counter screen (AID 1259241); note: nearly all actives have a fitted effect of over 40% in size
Settings: VM7Luc4E2 (BG1) viability, CellTiter-Fluor protease, 22 h, 0.1 nM estradiol agonist added; series mostly up to 92.4 µM
Summary of the method: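 Cells were plated and left 24 hr, compounds in DMSO were pinned in, 17beta-estradiol was added to 0.1 nM final, and after 22 hr CellTiter-Fluor reagent was added for 30 min before fluorescence was read.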
With `C/C=C/C(=O)OCC(C)C` the Potency was “inactive”.
In the case of `CN1CCN(CCCN2c3ccccc3Sc3ccc(C(F)(F)F)cc32)CC1`, the Potency is reported as “inactive”.
For `CC(C)(C)c1cc(CCC(=O)OCCSCCOC(=O)CCc2cc(C(C)(C)C)c(O)c(C(C)(C)C)c2)cc(C(C)(C)C)c1O`, the Potency was “inactive”.
In the case of `C=Cc1ccncc1`, the Potency is reported as “inactive”.
For `CCCCCN=C(N)N/N=C/c1c[nH]c2ccc(OC)cc12`, the Potency was 29.8 µM (active).
In the case of `O=C1CCCCCCCCCCCCCC1`, the Potency is reported as “inactive”.
In the case of `O=C1CCC/C=C\CCCCCCCCCC1`, the Potency is reported as “inactive”.
In the case of `Brc1cc(Br)cc(Br)c1`, the Potency is reported as “inactive”.
In the case of `N#Cc1ccc(C/C(=N/NC(=O)Nc2ccc(OC(F)(F)F)cc2)c2cccc(C(F)(F)F)c2)cc1`, the Potency is reported as “inactive”.
For `CSc1nnc(C(C)(C)C)c(=O)[nH]1`, the Potency was “inactive”.
In the case of `CCOC(=O)OC(=O)OCC`, the Potency is reported as “inactive”.
In the case of `CCCCCCCCCC[N+](C)(CCCCCCCCCC)CCC[Si](OC)(OC)OC`, the Potency is reported as “inactive”.
With `c1ccc2c(c1)-c1ccc3ccc4cccc5cc-2c1c3c45` the Potency was “inactive”.
In the case of `O=C(CCCCCCCCc1cccnc1)N1CCC(C=C(c2ccccc2)c2ccccc2)CC1`, the Potency is reported as “inactive”.
With `CCN(CC)c1ccc(C=O)c(O)c1` the Potency was “inactive”.
With `COc1cc(/C=C/C(=O)CC(=O)/C=C/c2ccc(O)c(OC)c2)ccc1O` the Potency was “inactive”.
In the case of `CC(C=O)c1ccccc1` (centres undefined), the Potency is reported as “inactive”.
For `C=CC(=O)O[C@H]1C[C@@H]2CC[C@@]1(C)C2(C)C`, the Potency was “inactive”.
With `CCC1(C)C(=O)N(Cl)C(=O)N1Cl` (centres undefined) the Potency was “inactive”.
With `CN[C@H]1CC[C@@H](c2ccc(Cl)c(Cl)c2)c2ccc(S(N)(=O)=O)cc21` the Potency was “inactive”.
In the case of `CC/C=C(\C)C=O`, the Potency is reported as “inactive”.
For `O=C(Nc1ccc([N+](=O)[O-])cc1)Nc1ccc([N+](=O)[O-])cc1` (tested in a mixture with another compound), the Potency was “inactive”.
In the case of `O=C(NCc1ncc(C(F)(F)F)cc1Cl)c1c(Cl)cccc1Cl`, the Potency is reported as “inactive”.
For `CCCCCCCCCCCCS(=O)(=O)Cl`, the activity change, negative = cytotoxicity was -4% [at 19 µM] (inactive).
In the case of `Cc1cccc2c1ccc1ccccc12`, the Potency is reported as “inactive”.
For `CC(=O)CC(N)=O`, the Potency was “inactive”.
With `CCc1cccc(C)c1N(C(=O)C(=O)O)C(C)COC` (centres undefined) the Potency was “inactive”.
In the case of `CCC(=O)OC/C=C(\C)CCC=C(C)C`, the Potency is reported as “inactive”.
In the case of `CCCCC/C=C\C=C\C(=O)OCC`, the Potency is reported as “inactive”.
With `CCCC(C)C=O` (centres undefined) the Potency was “inactive”.
With `CC(O)(c1ccc(Cl)cc1)c1ccc(Cl)cc1` the Potency was “inactive”.
In the case of `C=Cc1ccc(O)c(OC)c1`, the Potency is reported as “inactive”.
With `Cc1cc(Br)ccc1NC(=O)CCl` the Potency was 61.1 µM (active).
In the case of `CC(=O)[C@]1(O)Cc2c(O)c3c(c(O)c2[C@@H](O[C@H]2C[C@H](N)[C@H](O)[C@H](C)O2)C1)C(=O)c1ccccc1C3=O`, the Potency is reported as 10.6 µM (active).
For `c1ccc2cc3c4ccccc4c4ccccc4c3cc2c1`, the Potency was “inactive”.
Potency is the fitted concentration of half-maximal effect.
